Source: PubChem BioAssay (EPA / NIEHS)
Results filed as inconclusive are left out. Calls of active or inactive are those of the source. How the source made its calls: active means hit-call score of the fitted dose curve at least 0.9, where 1 is the maximum; inconclusive means response in the unintended direction; inactive means score below 0.9.

experiment: IUF_NPC2-5_cytotoxicity_72hr: Cytotoxicity Assessment at 72 hours in the Leibniz Research Institute for Environmental Medicine (IUF) Neural Progenitor Cell Migration and Differentiation Assay for Cytotoxicity (NPC2-5) (AID 2284306);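 further: LDH release into supernatant measured by resorufin fluorescence marking membrane damage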
Experimental: IUF_NPC2-5 is a cell-based, multiplexed assay that uses hNPC, a human primary neural progenitor cells, with measurements taken at 72 or 120 hours after chemical dosing in a 96-well plate. Human neural progenitor cells (hNPC) are generated from human fetal brain cortex at gestational week (GW) 16-19. In the neural progenitor cell migration and differentiation assay (NPC2-5), hNPCs grown as spheres are plated on an extracellular matrix and migrate and differentiate out of the sphere core. The processes radial glia migration, neuronal and oligodendrocyte migration as well as neuronal differentiation, neuronal morphology and oligodendrocyte differentiation are studied using automated phase contrast imaging and automated fluorescence imaging in combination with high content image analysis. In parallel, the cell viability is assessed using an alamar blue viability assay and the cytotoxicity using a lactate dehydrogenase dependent membrane integrity assay.IUF_NPC2-5_cytotoxicity_72hr is one of 12 assay components measured from the IUF_NPC2-5 assay. It is designed to measure the cytotoxicity at 72 hr as assessed by membrane integrity related to the LDH dependent reduction of resazurin to resorufin in the supernatant of each well. The cytotoxicity is measured as fluorescence signal (relative fluorescence unit) in a multiplate reader. Data from the IUF_NPC2-5_cytotoxicity_72hr component was analyzed at the endpoint IUF_NPC2-5_cytotoxicity_72hr in the positive analysis fitting direction relative to the dynamic range and baseline of activity. Using a type of viability reporter, gain-of-signal activity can be used to understand cytotoxicity effects.
Culture protocol: After the cell expansion period the cells are cultured for up to four weeks in which they are passaged every week as described in 3.6. Between one to three days after passaging spheres at a size of 0.3 mm are picked for the test method. For the assessment of neural progenitor cell migration and differentiation, the spheres are plated on poly-D-lysine/laminin coated 96-well flat bottom plates in differentiation medium (N2) to initiate migration and differentiation. Thereby one 0.3 mm big sphere is plated in the middle of a well. The differentiation medium consists of DMEM and Ham's F12 at a ratio of 3 to 1 supplemented with 1% N2 and 1% penicillin and streptomycin. Within 5 days NPCs radially migrate out of the sphere core and differentiate into radial glia cells (nestin positive), neurons (TUBB3 positive), oligodendrocytes (O4 positive) and astrocytes (GFAP positive). Cultivation during the test method is performed at 37C and 5% CO2 at a ph of 7.2-7.6.Exposure: 0.3 mm big hNPC are plated in the already prepared test conditions. Exposure starts at day 0 of differentiation and is continued over five days of differentiation until the experiment is terminated. Cells are fed with fresh medium at day 3 of differentiation. Therefore, half of the test condition solution (e.g. solvent control or compound dilution) is replaced by freshly prepared test condition solution.Test Method: Migration distance and cytotoxicity is determined after 72 hours based on brightfield images of each well. The assay is terminated by the assessment of cell viability and cytotoxicity as well as cell fixation after 120 h. Immunocytochemistry is performed for Hoechst positive nuclei, TUBB3 positive neurons and O4 positive oligodendrocytes. On the ICC images, migration after 120 hours, neuronal and oligodendrocyte number, neuronal morphology and neuron/oligodendrocyte specific migration is assessed. immunocytochemical staining (ICC) generates an image for each sphere. The plates are scanned using an automated high content imaging device and all nuclei and their positions are determined automatically based on their intensity and size. Images are imported to the Omnisphero software to run the image analysis that measures the following endpoints. […]

Structure (SMILES)	outcome	AC50
CC1(c2ccc(Oc3ccccc3)cc2)OC(=O)N(Nc2ccccc2)C1=O (stereo not drawn)	inactive	
CNC(=O)CSP(=S)(OC)OC	inactive	
COP(=O)(OC)OC=C(Cl)Cl	inactive	
CCC(C)(C)C(=O)OC1=C(c2ccc(Cl)cc2Cl)C(=O)OC12CCCCC2	inactive	
CC1(C)C(C=C(Cl)Cl)C1C(=O)OC(C#N)c1ccc(F)c(Oc2ccccc2)c1 (stereo not drawn)	inactive	
O=C(O)C(F)(F)C(F)(F)C(F)(F)C(F)(F)C(F)(F)C(F)(F)C(F)(F)F	inactive	
O=S1OCC2C(CO1)C1(Cl)C(Cl)=C(Cl)C2(Cl)C1(Cl)Cl (stereo not drawn)	inactive	
CC[C@H](C)[C@H]1O[C@]2(C=C[C@@H]1C)C[C@@H]1C[C@@H](C/C=C(\C)[C@@H](O[C@H]3C[C@H](OC)[C@@H](O[C@H]4C[C@H](OC)[C@@H](O)[C@H](C)O4)[C@H](C)O3)[C@@H](C)/C=C/C=C3\CO[C@@H]4[C@H](O)C(C)=C[C@@H](C(=O)O1)[C@]34O)O2 (tested in a mixture with another compound)		7.55 µM (active)
O=S(=O)(O)C(F)(F)C(F)(F)C(F)(F)C(F)(F)C(F)(F)C(F)(F)C(F)(F)C(F)(F)F		79.3 µM (active)
COP(=S)(OC)Oc1ccc([N+](=O)[O-])cc1	inactive	
O=[N+]([O-])/N=C1\NCCN1Cc1ccc(Cl)nc1	inactive	
O=C(O)COc1ccc(Cl)cc1Cl	inactive	
CC(C)N(C(=O)COc1nnc(C(F)(F)F)s1)c1ccc(F)cc1	inactive	
